Test results as given in PubChem BioAssay (Tox21).
Inconclusive results are not listed. A call without a number means that no potency is given here. Some structures have more than one record in an assay (separate samples or runs), and their calls can disagree. Activity calls are given as the source filed them. Unless noted, the call rests on the fitted dose curve.

Key:
[1] = Nuclear factor erythroid 2-related factor 2/antioxidant responsive element (Nrf2/ARE) small molecule agonists: qHTS cell viability counter screen in human keratinocytes (AID 1919968; active means well fitted curve in the direction sought with a large enough effect in the repeat runs; an effect the other way counts as inactive or inconclusive; further: nearly all actives have a fitted effect of over 55% in size)
How it was run: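 Seed 1,500 KeratinoSens cells per well, then incubate 5 h at 37 C/5% CO2. Add compounds in DMSO and incubate 23 h. Add CellTiter-Fluor, wait 1 h and read fluorescence.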

[2] = Nuclear factor erythroid 2-related factor 2/antioxidant responsive element (Nrf2/ARE) small molecule agonists: luciferase reporter gene qHTS assay in human keratinocytes (AID 1919969); further: nearly all actives have a fitted effect of over 35% in size; further: potency means the concentration at half of the fitted maximal effect
[3] = molecular target: Gonadotropin-releasing hormone receptor (Homo sapiens) (UniProt P30968); experiment: Human gonadotropin-releasing hormone receptor (GnRHR) small molecule agonists, calcium flux assay in GnRHR-HEK293 cells (AID 1920063); further: nearly all actives have a fitted effect of over 35% in size
Chain of Gonadotropin-releasing hormone receptor (Homo sapiens) (P30968 whole entry, looked up): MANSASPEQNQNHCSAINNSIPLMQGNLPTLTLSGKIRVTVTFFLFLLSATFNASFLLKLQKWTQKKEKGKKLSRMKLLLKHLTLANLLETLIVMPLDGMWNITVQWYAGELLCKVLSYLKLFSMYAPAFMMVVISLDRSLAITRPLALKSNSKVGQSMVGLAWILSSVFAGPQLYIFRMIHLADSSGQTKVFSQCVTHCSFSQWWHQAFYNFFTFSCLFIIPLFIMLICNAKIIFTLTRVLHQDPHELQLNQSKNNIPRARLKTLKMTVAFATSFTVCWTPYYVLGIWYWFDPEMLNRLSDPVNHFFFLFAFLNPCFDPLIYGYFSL
How it was run: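 Cells: HEK293 stably expressing human GnRHR. Steps: overnight (18 h) culture, 1 h calcium dye loading at 37 C, compound addition, kinetic fluorescence read at 480/540 nm. Each compound tested at 15 concentrations in triplicate.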

[4] = molecular target: KiSS-1 receptor (Homo sapiens) (UniProt Q969F8); experiment: Human kisspeptin (KISS1R) small molecule agonists, calcium flux assay in KISS1R-HEK293 cells (AID 1920064; active means well fitted curve in the direction sought with a large enough effect in the repeat runs; an effect the other way counts as inactive or inconclusive)
Chain of KiSS-1 receptor (Homo sapiens) (Q969F8 whole entry, looked up): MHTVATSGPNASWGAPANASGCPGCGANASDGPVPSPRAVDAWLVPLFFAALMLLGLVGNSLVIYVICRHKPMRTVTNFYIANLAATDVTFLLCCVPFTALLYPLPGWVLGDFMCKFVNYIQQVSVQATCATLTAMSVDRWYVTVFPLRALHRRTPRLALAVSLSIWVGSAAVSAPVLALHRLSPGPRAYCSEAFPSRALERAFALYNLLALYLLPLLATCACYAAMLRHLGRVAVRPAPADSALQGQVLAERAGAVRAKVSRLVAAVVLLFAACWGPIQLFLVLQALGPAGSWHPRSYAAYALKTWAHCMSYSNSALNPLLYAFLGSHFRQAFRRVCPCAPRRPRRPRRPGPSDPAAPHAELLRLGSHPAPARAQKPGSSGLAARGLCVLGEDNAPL
How it was run: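 Cells plated and incubated 18 h; dye added, 1 h at 37 C; compounds in DMSO pinned in; signal read at 480/540 nm every second for 3 min. Each compound tested at 15 concentrations in triplicate.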

[5] = G protein-coupled receptor (GPCR) small molecule agonists, calcium flux assay: HEK293 wild type cell line counter screen (AID 1920065)
How it was run: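 Counter-screen of the Tox21 10K library for non-specific calcium release: dye-loaded cells received compounds in DMSO and were monitored by kinetic fluorescence (480/540 nm, 3 min). Fifteen concentrations, run in triplicate.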

[6] = p53 small molecule agonists, cell-based qHTS assay with human liver microsomes: qHTS cell viability counter screen (AID 1963579); further: nearly all actives have a fitted effect of over 45% in size
How it was run: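 Luminescent CellTiter-Glo read-out, 30 min at room temperature, gauged cytotoxicity in p53RE-bla cells exposed 16 h at 37 C to DMSO-dissolved compounds with metabolic activation by human liver microsomes and NADPH, each 0.5 mg/mL final.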

[7] = p53 small molecule agonists, cell-based qHTS assay with rat liver microsomes: qHTS cell viability counter screen (AID 1963580); further: nearly all actives have a fitted effect of over 45% in size
How it was run: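 Viability is assessed in parallel with the p53 reporter read: HCT-116 p53RE-bla cells receive compounds plus rat microsomes and NADPH (0.5 mg/mL final apiece), incubate 16 h at 37 C, and then CellTiter-Glo luminescence is recorded.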

[8] = p53 small molecule agonists, cell-based qHTS assay: qHTS cell viability counter screen (AID 1963581); further: nearly all actives have a fitted effect of over 45% in size
How it was run: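 Cells: HCT-116 with p53 response element-driven beta-lactamase. Treatment: 16 h, 37 C, compounds in DMSO. Read: CellTiter-Glo luminescence after 30 min RT.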

[9] = p53 small molecule agonists, cell-based qHTS assay (AID 1963582; active means well fitted activation curve with a large enough effect in the signal ratio in the repeat runs, not every such curve was filed as active; the % refers to the signal ratio)
How it was run: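 Quantitative HTS in p53RE-bla cells: after a 5 h settling period, compounds delivered in DMSO were left on cells for 16 h at 37 C, and reporter induction was measured as fluorescence following 2 h substrate loading.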

[10] = molecular target: 5-hydroxytryptamine receptor 2A (Homo sapiens) (UniProt P28223); experiment: 5-hydroxytryptamine receptor 2A (HTR2A) small molecule antagonists, cell-based qHTS assay (AID 1963586); further: nearly all actives have a fitted effect of over 45% in size
Chain of 5-hydroxytryptamine receptor 2A (Homo sapiens) (P28223 whole entry, looked up): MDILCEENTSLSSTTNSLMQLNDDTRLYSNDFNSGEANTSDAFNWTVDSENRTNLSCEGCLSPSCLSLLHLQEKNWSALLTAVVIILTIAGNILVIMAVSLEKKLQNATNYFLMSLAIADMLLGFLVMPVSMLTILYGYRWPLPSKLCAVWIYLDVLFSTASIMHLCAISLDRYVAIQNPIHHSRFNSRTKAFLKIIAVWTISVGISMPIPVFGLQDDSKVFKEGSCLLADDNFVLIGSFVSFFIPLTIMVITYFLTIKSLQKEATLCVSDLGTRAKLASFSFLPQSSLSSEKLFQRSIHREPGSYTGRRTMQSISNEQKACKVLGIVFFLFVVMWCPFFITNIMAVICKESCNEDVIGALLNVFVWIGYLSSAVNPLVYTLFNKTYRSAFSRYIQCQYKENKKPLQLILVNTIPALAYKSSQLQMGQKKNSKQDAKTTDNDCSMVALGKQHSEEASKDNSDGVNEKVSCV
How it was run: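 Antagonist-mode intracellular calcium assay: DOI (4 nM) added after 5 min compound pre-incubation at room temperature to dye-loaded HTR2A-CHO cells. Fluorescence followed for 3 min, sampled every second.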

[11] = molecular target: 5-hydroxytryptamine receptor 2A (Homo sapiens) (UniProt P28223); experiment: 5-hydroxytryptamine receptor 2A (HTR2A) small molecule agonists, cell-based qHTS assay (AID 1963587); further: nearly all actives have a fitted effect of over 30% in size
How it was run: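 CHO cells stably expressing human HTR2A, plated 18 h, loaded with calcium dye 1 h at 37 C. Agonist mode: compounds added and intracellular calcium fluorescence recorded kinetically for 2 min at 1 sec intervals.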

[12] = molecular target: Muscarinic acetylcholine receptor M1 (Homo sapiens) (UniProt P11229); experiment: Cholinergic receptor muscarinic 1 (CHRM1) small molecule antagonists, cell-based qHTS assay (AID 1963588); further: nearly all actives have a fitted effect of over 40% in size
Chain of Muscarinic acetylcholine receptor M1 (Homo sapiens) (P11229 whole entry, looked up): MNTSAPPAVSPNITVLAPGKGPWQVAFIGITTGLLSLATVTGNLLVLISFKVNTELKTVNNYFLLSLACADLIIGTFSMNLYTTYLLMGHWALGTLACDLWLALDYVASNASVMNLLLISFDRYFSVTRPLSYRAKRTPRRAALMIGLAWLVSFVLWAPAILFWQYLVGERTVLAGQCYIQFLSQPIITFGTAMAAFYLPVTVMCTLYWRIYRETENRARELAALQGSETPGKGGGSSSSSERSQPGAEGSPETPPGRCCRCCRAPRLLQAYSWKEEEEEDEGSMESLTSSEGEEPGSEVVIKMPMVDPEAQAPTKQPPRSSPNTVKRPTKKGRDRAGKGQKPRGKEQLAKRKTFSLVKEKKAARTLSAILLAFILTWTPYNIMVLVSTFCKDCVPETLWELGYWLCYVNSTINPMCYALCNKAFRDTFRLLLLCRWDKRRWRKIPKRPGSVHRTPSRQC
How it was run: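 CHRM1-CHO calcium-flux assay, antagonist mode. Cells were seeded 18 h, dye-loaded 1 h at 37 C and given compound for 5 min at RT, then acetylcholine was added at 50nM. FDSS fluorescence was read 3 min; 15 concentrations, three runs.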

[13] = molecular target: Muscarinic acetylcholine receptor M1 (Homo sapiens) (UniProt P11229); experiment: Cholinergic receptor muscarinic 1 (CHRM1) small molecule agonists, cell-based qHTS assay (AID 1963589); further: nearly all actives have a fitted effect of over 35% in size
How it was run: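 Agonist-mode qHTS in CHO cells stably carrying human muscarinic M1. Intracellular calcium is tracked by fluorescence every second after compound transfer; each compound runs at 15 concentrations in three independent runs.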

[14] = cAMP Responsive Elements (CRE) small molecule agonists, cell-based qHTS assay (AID 1963590)
How it was run: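 Agonist mode qHTS in CRE-bla HEK 293T cells: compounds dosed from DMSO for 3 h at 37 C/5% CO2, followed by LiveBLAzer B/G FRET substrate for 2 h at room temperature.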

[15] = cAMP Responsive Elements (CRE) small molecule antagonists, cell-based qHTS assay (AID 1963591; active means well fitted inhibition curve with a large enough effect in the signal ratio in the repeat runs, not every such curve was filed as active; the % refers to the signal ratio)
How it was run: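 Antagonist mode: test compounds are co-incubated with the adenylyl cyclase activator NKH477 (0.25 uM final) on CRE-bla HEK293T cells for 3 h at 37 °C, followed by LiveBLAzer substrate loading.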

[16] = molecular target: Beta-2 adrenergic receptor (Homo sapiens) (UniProt P07550); experiment: Adrenergic beta2 receptor (ADRB2) small molecule antagonists, cell-based qHTS assay (AID 1963592); further: series mostly up to about 92 µM; nearly all actives have a fitted effect of over 50% in size
Chain of Beta-2 adrenergic receptor (Homo sapiens) (P07550 whole entry, looked up): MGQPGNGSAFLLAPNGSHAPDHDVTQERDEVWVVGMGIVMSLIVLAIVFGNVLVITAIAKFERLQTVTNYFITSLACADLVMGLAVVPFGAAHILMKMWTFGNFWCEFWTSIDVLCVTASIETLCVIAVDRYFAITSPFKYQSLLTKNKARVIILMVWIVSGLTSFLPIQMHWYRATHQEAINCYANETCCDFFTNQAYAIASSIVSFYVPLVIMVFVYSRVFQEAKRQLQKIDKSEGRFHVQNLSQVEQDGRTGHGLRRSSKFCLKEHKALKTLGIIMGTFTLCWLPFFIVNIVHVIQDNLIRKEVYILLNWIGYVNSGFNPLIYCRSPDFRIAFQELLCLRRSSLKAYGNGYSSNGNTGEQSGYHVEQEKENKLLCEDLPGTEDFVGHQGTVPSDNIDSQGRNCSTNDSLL
How it was run: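 Cells (CHO, stable ADRB2 overexpression) incubated 18-20hr at 37C; compounds added from DMSO; agonist mix (1nM isoproterenol, 100uM IBMX, 25uM Ro-20-1724) added; 0.5hr RT; d2-cAMP and anti-cAMP-cryptate added; 1hr RT; 665/615 nm read.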

[17] = molecular target: Beta-2 adrenergic receptor (Homo sapiens) (UniProt P07550); experiment: Adrenergic beta2 receptor (ADRB2) small molecule agonists, cell-based qHTS assay (AID 1963593); further: potency means the concentration at half of the fitted maximal effect;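 on activation: CHO cells stably overexpressing human ADRB2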
How it was run: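 CHO cells stably over-expressing ADRB2 were plated overnight at 37C, then dosed with compounds plus a stimulation mix containing 100uM IBMX and 25uM Ro-20-1724 for 0.5hr at room temperature. cAMP was measured by HTRF competition, 1hr.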

[18] = molecular target: D(2) dopamine receptor (Homo sapiens) (UniProt P14416); experiment: Dopamine D2 receptor (DRD2) small molecule agonists, cell-based qHTS assay (AID 1963594); further: nearly all actives have a fitted effect of over 35% in size
Chain of D(2) dopamine receptor (Homo sapiens) (P14416 whole entry, looked up): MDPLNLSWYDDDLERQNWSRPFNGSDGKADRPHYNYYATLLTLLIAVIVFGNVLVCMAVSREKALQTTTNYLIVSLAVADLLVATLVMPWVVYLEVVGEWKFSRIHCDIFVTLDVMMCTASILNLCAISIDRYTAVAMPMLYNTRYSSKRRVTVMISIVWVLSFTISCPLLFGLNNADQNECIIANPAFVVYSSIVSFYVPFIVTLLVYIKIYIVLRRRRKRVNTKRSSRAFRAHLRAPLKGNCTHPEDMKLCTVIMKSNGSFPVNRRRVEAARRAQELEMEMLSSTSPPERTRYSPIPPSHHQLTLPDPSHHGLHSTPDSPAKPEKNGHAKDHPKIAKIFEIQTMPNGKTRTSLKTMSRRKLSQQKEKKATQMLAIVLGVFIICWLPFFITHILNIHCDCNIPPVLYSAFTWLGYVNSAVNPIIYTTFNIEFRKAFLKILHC
How it was run: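 HEK293 cells stably expressing human DRD2, pre-treated with PDE inhibitor Ro20-1724 (0.1 mM final) and compound 10 min at room temperature, then stimulated with NKH477 (200nM […]) for 30 min. cAMP read by HTRF (665/620 nm).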

[19] = molecular target: D(2) dopamine receptor (Homo sapiens) (UniProt P14416); experiment: Dopamine D2 receptor (DRD2) small molecule antagonists, cell-based qHTS assay (AID 1963595; active means well fitted inhibition curve with a large enough effect in the signal ratio in the repeat runs, with a control signal flat; the % refers to the signal ratio)
How it was run: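 HEK293 cells stably expressing DRD2 were preincubated with 0.1 mM Ro20-1724, then with compound for 10 min at room temperature. Cells were stimulated with 200 nM NKH477 plus 12 nM quinpirole for 30 min, and cAMP was read by HTRF.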

[20] = p53 small molecule agonists, cell-based qHTS assay with human liver microsomes (AID 1963577);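 further: p53 response element beta-lactamase reporter cells with liver microsomes plus NADPH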
How it was run: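 p53RE-bla cells; 5 h settle, 37 C/5% CO2; cpd + HLM 0.5 mg/mL + NADPH 0.5 mg/mL (final); 16 h 37 C; LiveBLAzer 2 h RT dark; fluorescence readout.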

| SMILES | Potency [1] | Potency [2] | Potency [3] | Potency [4] | Potency [5] | Potency [6] | Potency [7] | Potency [8] | Potency [9] | Potency [10] | Potency [11] | Potency [12] | Potency [13] | Potency [14] | Potency [15] | Potency [16] | Potency [17] | Potency [18] | Potency [19] | Potency [20] |
| --- | --- | --- | --- | --- | --- | --- | --- | --- | --- | --- | --- | --- | --- | --- | --- | --- | --- | --- | --- | --- |
| O=C(Nc1ccc([N+](=O)[O-])cc1)Nc1ccc([N+](=O)[O-])cc1 (tested in a mixture with another compound) | inactive | inactive | inactive | inactive | inactive | inactive | inactive | inactive | inactive | inactive | inactive | inactive | inactive | inactive | inactive | inactive | inactive | inactive | inactive |  |
| CCOC(=O)CN | inactive | inactive | inactive | inactive | inactive | inactive | inactive | inactive | inactive | inactive | inactive | inactive | inactive | inactive | inactive | inactive |  | inactive | inactive |  |
| COC(=O)C1=C(C)NC(C)=C(C(=O)OCC(C)C)C1c1ccccc1[N+](=O)[O-] (stereo unspecified) | inactive | 24.3 µM (active) and inactive | inactive | inactive | inactive | inactive | inactive | inactive | inactive |  |  |  |  |  | inactive | inactive | 11.9 µM (active) | inactive |  | inactive |
| CC1CCC(C(C)(C)S)C(=O)C1 (stereo unspecified) | inactive | inactive | inactive | inactive | inactive | inactive | inactive | inactive | inactive | inactive | inactive | inactive |  | inactive | inactive | inactive |  | inactive | inactive |  |
| CC(=O)SC[C@@H](C)C(=O)N1CCC[C@H]1C(=O)N[C@@H](Cc1ccccc1)C(=O)O | inactive | inactive | inactive | inactive | inactive | inactive | inactive | inactive |  | inactive | inactive | inactive | inactive | inactive | inactive | inactive |  | inactive | inactive | inactive |
| C=CCOCC(CC)(CO)COCC=C | inactive | inactive | inactive | inactive | inactive | inactive | inactive | inactive | inactive | inactive | inactive | inactive | inactive | inactive | inactive | inactive |  | inactive |  |  |
| COCCCC/C(=N\OCCN)c1ccc(C(F)(F)F)cc1 | inactive | inactive | inactive | inactive | inactive | inactive | inactive | inactive | inactive | inactive | inactive | inactive | inactive | inactive | inactive | inactive | inactive |  | inactive |  |
